IL1B secr inh – blocks inflammasome-driven IL-1 beta release. THP-1 LPS/ATP IL-1B secretion, AlphaLISA, 16 h; active compounds read low. activity change, % at 57.5 µM. 360,000 compounds, 4.7% hits. AID 743279; in the data active = activity change below about -50%; inconclusive = mostly about -30% to -49%
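Secreted IL-1B measured by AlphaLISA bead assay after 16 h compound exposure of THP-1 cells; compounds (final up to 57.5 uM) added 1 h before LPS (250 ng/mL) and ATP (1.25 mM) stimulation; lower signal means less secretion.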
TDP1 cell CPT – growth inhibition of DT40 Tdp1-/-;hTDP1 cells with camptothecin (screen for TDP1 inhibitors). chicken DT40 Tdp1-/-;hTDP1 cells + 20 nM CPT, ATP luminescence, 48 h. 420,000 compounds, 12% hits. AID 686979. Potency, µM (top dose mostly 46.2 µM), for inactives: at the top dose activity change, negative = growth inhibition, hits mostly inhibitors; also: potency is read from the fitted curve at half-maximal effect; nearly all actives have a fitted effect of over 55% in size
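Chicken DT40 Tdp1-/- cells complemented with human TDP1, 400 cells/well, exposed to compounds plus 20 nM camptothecin for at least 48 h at 37 C; viability read as ATP content by CellTiter-Glo luminescence.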
ELG1 DNA repair – blocks ELG1-dependent DNA repair in HEK293T cells | HEK293T ELG1-luciferase reporter, luminescence, 16 h; DNA damage induced by 5-fluorouridine | Potency, µM (doses to about 46.1 µM), inactives show top-dose activity change, negative = inhibition, most hits filed as inhibitors | 330,000 compounds, 2.3% hits | AID 504467; also: potency is read from the fitted curve at half-maximal effect; nearly all actives have a fitted effect of over 55% in size
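Quantitative HTS, concentration-response format. 2,000 cells/well co-treated with 5-fluorouridine and compound, 16 hr in 5% CO2 at 37 °C; ONE-Glo luminescence read after 30 min.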
HT1080-NT tox – kills 2HG-producing HT-1080-NT fibrosarcoma cells | HT-1080-NT fibrosarcoma viability, CellTiter-Glo ATP luminescence, 48 h | Potency, µM (doses to about 46.1 µM), for inactives: at the top dose activity, negative = less viability, most hits filed as cytotoxic | 360,000 compounds, 1.6% hits;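 also: NT is the 2HG producing partner of a matched IDH1 knockdown line; potency is read from the fitted curve at half-maximal effect; 0% = DMSO-treated cells and -100% = media-only wells without cells; nearly all actives have a fitted effect of over 55% in size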
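750 cells/well, RPMI + 5% FBS; 2 h settle, compound pin-transfer, 48 h at 37 degrees C. CellTiter-Glo 10 min RT, luminescence. Normalized to DMSO and media-only wells.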
HT1080 IDH1KD tx – toxicity to HT-1080 IDH1 knockdown cells (counter line); HT-1080 IDH1 knockdown viability, ATP luminescence, 48 h; Potency, µM (titrated, usually from 46.1 µM), inactives show at the top dose activity, negative = toxicity, hits mostly cytotoxic; 360,000 compounds, 2% hits; AID 686971;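 also: potency is read from the fitted curve at half-maximal effect; 0% = DMSO wells and -100% = cell-free medium wells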
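Luminescent ATP read-out (CellTiter-Glo, 10 min at room temperature) after 48 h compound exposure at 37 °C gave viability of IDH1-knockdown HT-1080 cells. Activity was normalised to DMSO and cell-free wells, then fitted as concentration-response curves.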
TDP1 cell noCPT – qHTS for Inhibitors of human tyrosyl-DNA phosphodiesterase 1 (TDP1): qHTS in cells in absence of CPT | DT40 Tdp1-/- hTDP1 cells, no CPT, ATP luminescence, 48 h | Potency, µM (titrated, usually from 46.2 µM), for the others: top-dose activity change, negative = growth inhibition, actives largely listed as inhibitors | 420,000 compounds, 15% hits | AID 686978, 2013; also: potency is read from the fitted curve at half-maximal effect; nearly all actives have a fitted effect of over 55% in size
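Chicken DT40 Tdp1-/- cells stably complemented with human TDP1 were seeded at 400 cells/well with DMSO in place of 20 nM camptothecin. After compound pinning, cells grew at least 48 hr at 37 °C; viability read by CellTiter-Glo luminescence.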
An asterisk follows results filed as active; ? = inconclusive; nt = no result given; [ ] = dose if it differs, or a comment. Only some compounds are listed: those with a hit (about 19% of all), similar ones and a draw of the others. Unless noted, calls follow the shape of the dose curve; as a rule, active = well fitted curve in the direction sought with a large enough effect; inconclusive = small, poorly fitted or top-dose-only effect, or another doubt; inactive = no such curve, though single readings can be large; an effect the other way counts as inactive or inconclusive. Unless noted, % is scaled to controls: 0 for no effect and ±100 for the full control effect.

SMILES	IL1B secr inh	TDP1 cell CPT	ELG1 DNA repair	HT1080-NT tox	HT1080 IDH1KD tx	TDP1 cell noCPT
O=C(c1ccc2c(c1)N(Cc1ccc(Cl)cc1)C(=O)c1ccccc1S2(=O)=O)N1CCc2ccccc21	nt	5.8µM*	nt	nt	nt	7.3µM*
C=C1[C@@H]2CC[C@@H](C2)C1(C)C	nt	14%	nt	nt	nt	-9%
COc1ccc(CCC(=O)N2CCN(S(=O)(=O)c3cccs3)CC2)cc1	-13	0%	2%	5%	4%	-22%
C[C@]12C(=O)N(c3cccc(F)c3)C(=O)N1[C@H]1c3ccccc3OC[C@@H]1[C@H]2c1ccccc1	13	?	11%	-5%	-9%	?
CC1(C(=O)NS(=O)(=O)C2CC2)CCN(C(=O)c2ccccc2OC(F)(F)F)C1 (stereo not given)	4	-4%	nt	-3%	-4%	0%
CCN1C(=O)[C@H]2[C@@H](c3ccc(-c4ccc(OC)cc4)cc3)N[C@@](CC(C)C)(C(=O)OC)[C@H]2C1=O	-2	?	-2%	0%	-2%	23µM*
CN(C)c1ccc(C(CNS(=O)(=O)c2ccc(F)cc2)c2c[nH]c3ccccc23)cc1 (stereo not given)	-64*	?	-20%	-21%	-30%	15µM*
Cc1ccc(C)c(Cn2cnc3c(cnn3C(C)(C)C)c2=O)c1	-27	-113%	-4%	-12%	?	18µM*
CC(C)CCCN1C(N(C)C)=NC[C@@H]1Cc1ccccc1	-14	21µM*	-8%	-15%	-18%	21µM*
COc1ccc(CCNC(=O)CSc2cn(Cc3ccccc3)c3ccccc23)cc1OC	51	?	?	-28%	-6%	?
Cc1nn(C)c(C)c1CN(C)S(=O)(=O)c1ccc2ccccc2c1	-14	2.2µM*	?	-13%	2µM*	1.3µM*
CCC(c1nnnn1-c1ccc2c(c1)OCCO2)N1CCN(c2ccc(C(F)(F)F)cc2[N+](=O)[O-])CC1 (stereo not given)	6	15µM*	nt	0%	3%	23µM*
CC(=O)Nc1nc2nc(-c3ccccc3)cc(-c3ccccc3)n2n1	?	?	-26%	2%	0%	?
CN(CC(=O)NCC(=O)Nc1ccc(F)c(F)c1F)C1CCS(=O)(=O)C1 (stereo not given)	6	-7%	-2%	-1%[9.24 µM]	1%	3%
Cc1cc(=O)oc2cc(OCC(=O)OCC(=O)N3CCC(C)CC3)ccc12	-60*	-4%	4%	-9%	2%	-13%
Cc1ccc(C(=O)N(CCCN(C)C)c2nc3ccc(Cl)cc3s2)cc1C	-107*	?	-5%	23µM*	23µM*	?
O=C(NCCC1=CCCCC1)c1[nH]c(C(F)(F)F)nc1-c1ccccc1	0	16µM*	nt	?	?	?
COc1ccc(C)cc1N(CC(=O)Nc1cccc(N(C)S(C)(=O)=O)c1)S(C)(=O)=O	31	21µM*	-12%	?	?	?
COCCCNCCCOc1ccc(Cl)cc1Br	-25	26µM*	0%	?	-26%	?
Cc1nc(-c2ccc(S(=O)(=O)NCc3cccnc3)s2)cs1	0	12µM*	?	?	-16%	21µM*
COc1ccccc1CN(C)C(=O)CN1CCN(C(=O)c2cccs2)CC1	4	?	3%	-3%	-3%	?
O=C1C(C=Nc2ccccc2O)=C(O)c2ccccc21	26	3.3µM*	?	6.3µM*	6.3µM*	1.3µM*

Screening data as filed in PubChem.
